# Laboratory results: ChEMBL document CHEMBL3988442, “University of Dundee, Small-Polar-MMV Screening Library” (2021)
# The whole screen tested about 48,000 compounds, of which about 13,000 (27%) showed an effect of 50% or more. The list shows a part of the results.
# Test system: Wolbachia pipientis
# Assay: Anti-Wolbachia Cell-Based Screen
# Assay type: functional
# Parameters: scale not given: in the data most compounds retested in dose-response had high values
# Conditions: 5 µM
row,Structure (SMILES),Percent Effect
1,COC(=O)C(c1cc(F)ccc1F)N(C)C(=O)c1cnccn1 (stereo not drawn),118.4%
2,O=C(CC1CSc2nccc(=O)n21)NCc1ccco1 (stereo not drawn),9.661%
3,COc1ccc(NC(=O)CCC2CCCN(Cc3ncon3)C2)cc1Cl (stereo not drawn),9.109%
4,Cc1oc(C(=O)O)cc1S(=O)(=O)Nc1cc(F)ccc1F,110.8%
5,CC1c2ncc(COc3cccnc3)n2CCN1Cc1cnn(C)c1.O=C(O)C(F)(F)F.O=C(O)C(F)(F)F (stereo not drawn),101.1%
6,NC1CCCCN(Cc2ccccc2CS(=O)(=O)c2ccccc2)C1 (stereo not drawn),-12.21%
7,Cn1cc(CN2CCOC(CCNC(=O)c3ccsc3)C2)cn1 (stereo not drawn),-1.141%
8,Cc1ccc2c(c1)SCC(=O)N2Cc1noc(C2CCCO2)n1 (stereo not drawn),109.6%
9,COCCCC1(CO)CCCN(CCS(C)(=O)=O)C1 (stereo not drawn),-5.665%
10,CC1(C)[C@H]2CC=C(CN3CCCn4nc(CCC(=O)O)cc4C3)[C@@H]1C2,1.513%
11,CS(=O)(=O)NC[C@@H]1OC[C@H]2CN(Cc3ccccc3)CC[C@H]21.O=C(O)C(F)(F)F,107.1%
12,O=S(=O)(NCC1(O)CCOc2ccccc21)c1ccccc1F (stereo not drawn),0%
13,O=C(c1cc(F)cc(F)c1)N1CCC(O)(C(F)(F)F)CC1,87.26%
14,O=C(O)C(F)(F)F.O=C(c1ccccc1)N1CCS(=O)(=O)[C@@H]2CCNCC[C@@H]21,-7.979%
15,COCCN(C/C=C/c1ccccc1)Cc1ccccn1,-3.939%
16,CC(=O)N1CC(=O)N(c2ccsc2)CC12CCN(Cc1ccoc1)C2 (stereo not drawn),104.4%
17,Cc1nccn1CCC1CCN(C(=O)C2CC3(CCNCC3)CN2)CC1 (stereo not drawn),104.8%
18,O=C(NCc1cnc2n1CCN(Cc1nccs1)C2)c1ccno1.O=C(O)C(F)(F)F,-12.49%
19,COc1ccc(F)cc1CSCC(=O)N(C)CCC#N,-1.773%
20,COc1cccc(CCC2CCCCN2)c1 (stereo not drawn),69.8%
21,O=c1ccncn1Cc1csc(C2CC2)n1,-22.65%
22,Cc1ccc2c(c1)C1(CC2)CCN(c2nncs2)CC1,-2.782%

row,Structure (SMILES),Percent Effect
1,O=C(CC1CC1)N1CCC2(CC1)CN(c1ncc(F)cn1)CCO2,-18.12%
2,O=C(CCC(=O)N1CCNC(=O)C1c1cccc(F)c1)NC1CCCC1 (stereo not drawn),-14.56%
3,Cc1c(CNCc2nn(-c3ccccc3)c3c2CCC3)cc(C#N)n1C,-12.67%
4,O=C(Nc1ccccc1)C1CN(Cc2cccs2)CC12CCOCC2 (stereo not drawn),0.5273%
5,Fc1cccnc1Oc1cc(F)c(CN2CCCC2)c(F)c1,105.5%
6,CCCNC(=O)c1ccc(S(=O)(=O)NCC2(COC)CCCC2)cc1,10.08%
7,CCNC(=O)[C@@H]1C[C@@H](NC(=O)c2ccsc2)CN1CCCSC,107.8%
8,Cc1c(C(=O)NC2(C#N)CCSC2)cnn1-c1ccccc1Cl (stereo not drawn),-17.58%
9,c1ccc(-c2cc(CN3CCC(c4ccn[nH]4)CC3)on2)cc1,-18.74%
10,CN(C)C(=O)CN1CC[C@H]2CN(C3CCOCC3)C[C@@H]2C1=O.O=C(O)C(F)(F)F,-33.67%
11,CC(C)c1ncncc1C(=O)N1CCN(Cc2cscn2)CC1,-5.142%
12,CCN1CCC(N2CCN(c3cc(-c4nc(C)no4)ccn3)CC2)CC1,10.41%
13,Cc1cc(C)c(CNC(=O)NCC(c2ccccc2)N(C)C)c(=O)[nH]1 (stereo not drawn),1.646%
14,Cc1nc(C)n(CC2CCCN2Cc2nc(-c3cccs3)no2)n1 (stereo not drawn),-9.424%
15,O=C(COc1ccccc1)N1C[C@@H]2COC[C@]2(COc2cccnc2)C1.O=C(O)C(F)(F)F,107.1%
16,O=C(NC1CCOCC1)c1cccc(C2CCCNC2)c1 (stereo not drawn),85.12%
17,COCCc1noc(-c2ccc(-c3cc[nH]n3)nc2)n1,6.666%
18,Cc1ccc2c(n1)N(CCn1cccn1)CCN(C1CCOCC1)C2.O=C(O)C(F)(F)F.O=C(O)C(F)(F)F,93.94%
19,CCOc1ncccc1CNCc1c(C)nn(C)c1N(C)C,97%
20,Cn1cc(C(=O)N2CC[C@H](N3CCOCC3)[C@H](CCCO)C2)cn1,-10.44%
21,COc1ccc2nc(CNC(=O)c3cc(C(C)C)no3)[nH]c2c1,-7.08%
22,CCCN(Cc1cccnc1)C(=O)C1CCS(=O)(=O)CC1,-18.37%

row,Structure (SMILES),Percent Effect
1,COc1ccc(NC(=O)N2CCC3(CC2)NC(=O)CC3C(=O)O)c(C)c1 (stereo not drawn),2.707%
2,COCCn1cc(C(=O)N2CCCC2c2ccc(F)cc2)ccc1=O (stereo not drawn),-7.034%
3,CC(C)CC(=O)N[C@H](C)c1c(-c2ccc(Cl)cc2)noc1C(=O)O.Cl,-0.2726%
4,CSCCC(NC(=O)c1ccc2ccccc2n1)C(=O)O (stereo not drawn),-5.769%
5,CCc1nc(C)cn1C(=O)Nc1ccc(F)cc1,113%
6,OC1(CN2CCCC2)COCCN(c2ncnc3[nH]cnc23)C1 (stereo not drawn),9.273%
7,CCC(C(=O)NCc1csc(N2CCOCC2)n1)n1cccn1 (stereo not drawn),4.05%
8,COc1ccc2c(c1)OC1(CCN(Cc3ccccc3C)CC1)CC2=O,114.8%
9,CN1CCN(CCCN(C)S(=O)(=O)CC2CCCCC2)CC1,-9.559%
10,O=C(C1CC1)N1CCN(C(=O)C2CC(=O)N(c3ccccc3Br)C2)CC1 (stereo not drawn),9.914%
11,CCc1nc(CC)n(CC(=O)NCc2ccccc2C)n1,109.4%
12,CN(Cc1ccc(CCC(C)(C)O)cc1)Cc1cccc(O)c1,-7.089%
13,CN(CCN1CCCCCC1)Cc1cnc(N)nc1,-0.8813%
14,CCOC1CCCN(C(=O)c2[nH]nc(C)c2Br)C1 (stereo not drawn),6.367%
15,CNS(=O)(=O)CC(=O)N(C1CC1)C1Cc2ccccc2C1,0.4054%
16,CCn1ccnc1CN1CCN(C(C)C(=O)NC2CCCCC2)CC1 (stereo not drawn),-10.14%
17,Cc1cc(=O)[nH]c(SC(C)C(=O)N2CCC(NS(C)(=O)=O)CC2)n1 (stereo not drawn),-6.463%
18,CN(CCn1ccc2ccccc21)C(=O)CS(C)(=O)=O,-3.366%
19,COCc1cn(C2CCN(Cc3ccc(Cl)s3)CC2)nn1,0.9369%
20,c1cnc(NCc2noc3c2CN(C2CCOC2)CC3)nc1 (stereo not drawn),-0.4343%
21,CCc1ccccc1OCCN(C)C(=O)CCN1CCCCO1,-13.9%
22,OC(CN1CCC(c2ccn[nH]2)CC1)c1ccccc1F (stereo not drawn),96.43%

row,Structure (SMILES),Percent Effect
1,Cc1ccc(N2CCC(NC(C)c3ccc(C)o3)CC2)nc1 (stereo not drawn),5.031%
2,CC(C)CN1C(=O)CO[C@@H]2CN(C(=O)C3CCOC3)C[C@H]21 (stereo partly drawn),-11.41%
3,CS(=O)(=O)N1CCC2(CC1)CC(OCC1CCOCC1)CO2 (stereo not drawn),-4.18%
4,CCCc1ccc(CN2CCN(C(=O)NCC)[C@H]3CS(=O)(=O)C[C@H]32)o1,-11.9%
5,Cc1ccc(F)cc1-c1ccc(N)nc1,-13.87%
6,O=C(NCc1ccccc1)N1Cc2nc(COCC3CC3)oc2C1,6.767%
7,CNC(=O)[C@H]1C[C@H]2OCC[C@H]2N(CCOc2ccc(Cl)cc2)C1.O=C(O)C(F)(F)F,-0.765%
8,Cn1ccnc1CN1CCCN(C(=O)c2ccc3[nH]cnc3c2)CC1,100.5%
9,O=C(CN1CC(n2cccn2)C1)NCCC1=CCCCC1,104.9%
10,CN(C)c1nc(N)nc(CSCCC(=O)Nc2ccc(F)cc2)n1,-6.74%
11,Cc1nc(C)n(CC2CCCN2Cc2cscn2)n1 (stereo not drawn),-0.8371%
12,CCOc1cc(-c2cc(=O)n3c(n2)CCCCC3)ccc1O,95.98%
13,CNC(=O)[C@@H]1C[C@H]2CN(Cc3csc(C)n3)C[C@H]2N1C(C)C.O=C(O)C(F)(F)F.O=C(O)C(F)(F)F,116.9%
14,CCCS(=O)(=O)N1CCc2onc(CNc3ncccn3)c2C1,6.344%
15,O=S(=O)(c1cc2ccccc2o1)N1CCCC1,-2.177%
16,CCS(=O)(=O)N1CCC2(CCCN(Cc3ccc(F)c(F)c3)C2=O)C1 (stereo not drawn),-34.42%
17,Cn1nc(C2CCNC2)c2c(C(=O)NCC(F)(F)F)cc(C3CC3)nc21 (stereo not drawn),104.4%
18,CCCn1[nH]cc/c1=N\C(=O)CN1CCc2cnc(CC)nc2C1,1.642%
19,Cn1cccc1C(=O)N[C@@H]1CN(CC2CC2)[C@@H]2COC[C@@H]21.O=C(O)C(F)(F)F,-18.52%
20,CCOc1ncnc2c1CCN(c1cc(C(F)(F)F)ncn1)CC2,1.194%
21,CN1CCN(c2ncnc3c2CCN(c2ncc(F)cn2)CC3)CC1.O=C(O)C(F)(F)F,6.683%
22,CC(C)[C@@H]1CN(C(=O)NCc2ccco2)C[C@H]1NS(=O)(=O)N(C)C,8.904%

row,Structure (SMILES),Percent Effect
1,CCN(CC)C(=O)CN1CCCC1C(=O)N(C)C (stereo not drawn),1.193%
2,CC(C)(C)C(=O)NCCCc1nc2ccccc2[nH]1,0.1098%
3,Cc1cc(C)cc(CN2CCN(Cc3cc(C#N)n(C)c3)CC2=O)c1,-7.638%
4,CCN(C(C)=O)C1CCN(c2nccc(C3CCCC3)n2)C1 (stereo not drawn),3.77%
5,CC(=O)N(Cc1c(F)cccc1F)C1CCCC1,-1.576%
6,CC(C)CN1CCC(C(=O)Nc2cc(C(F)(F)F)c[nH]c2=O)CC1,-2.2%
7,O=C(NCCOc1ccccc1)C1NCCc2[nH]cnc21 (stereo not drawn),9.443%
8,COCCn1cc2c(n1)C(CNC(=O)c1cc(C)[nH]c1C)OCC2 (stereo not drawn),94.61%
9,CCN(CC)C(=O)c1nc2c(s1)CCN(Cc1cccc(OC)c1)CC2.O=C(O)C(F)(F)F,-1.01%
10,COc1ccc(OC)c(C(=O)N2C[C@H]3CC[C@@H]2CN(C)C3)c1,19.05%
11,Cn1ncc2c(NCC(=O)N3CCNCC3)nc(C(C)(C)C)nc21,-6.319%
12,O=C(c1ccccn1)N1CCC(c2nc(O)cc(-c3ccncc3)n2)C1 (stereo not drawn),109.3%
13,Cc1nc(-c2ccccc2C)n(CC(=O)NC(C)C2CC2)n1 (stereo not drawn),-5.719%
14,CN(C)Cc1cnc(CC2CCN(CCc3ccccc3)CC2)cn1,90.66%
15,CCn1c(C2CCNCC2)nn(CCn2ccc(C)n2)c1=O,83.74%
16,COc1ccc(CN2CCC3(CC(Nc4ccncn4)C3)C2)c(OC)c1 (stereo not drawn),2.421%
17,O=C(O)C(F)(F)F.O=C(c1ccncc1F)N1Cc2nc(COCC3CC3)oc2C1,11.83%
18,Cn1cc(C(C)(O)CNC(=O)c2ccc(Br)s2)cn1 (stereo not drawn),0.7525%
19,O=C(Cn1cccc2oc(=O)nc1-2)NCC1Cc2ccccc2O1 (stereo not drawn),-3.762%
20,Cc1oncc1C(=O)N1CC[C@H]2[C@H](C[C@@H](CN(C)C)N2CC2CC2)C1.O=C(O)C(F)(F)F.O=C(O)C(F)(F)F,105.6%
